Measured values published in the supplement of paper PMC10849652.
About 7,900 targets were measured; listed, in parts, are those with a hit and a random draw of the rest. About 0.6% of all pairs of compound and target were hits.

Tests used:
Assay in all cases: log2 fold change, soluble protein after heating vs DMSO (PISA); higher = thermal stabilisation; K562 cells, 10 uM, 30 min; active = over 0.2 and 3.5 SD of the protein, either way, in both replicates (recomputed)
[1] = compound: CN1CCN(CCOc2cc(OC3CCOCC3)c3c(Nc4c(Cl)ccc5c4OCO5)ncnc3c2)CC1 [saracatinib]
How it was run: (§1)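 K562 cells at 2×10^6 cells/mL were given 10 μM compound for 30 min. Aliquots then went through 3 min of heating across 48°C-58°C, were pooled, and were extracted in PBS with 0.5% NP-40 at 4°C, and the supernatant after 21,000xg for 90 min was quantified by TMTpro 16plex LC-MS/MS with channel sums equalised. Thermal stability relative to control samples, from duplicates, is given as log2 fold change.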

[2] = compound: CN1CCN(c2nc(C3=C(c4c[nH]c5ccccc45)C(=O)NC3=O)c3ccccc3n2)CC1 [sotrastaurin]
How it was run: as §1

[3] = compound: CN1CC[C@H](c2c(O)cc(O)c3c(=O)cc(-c4ccccc4Cl)oc23)[C@H](O)C1 [alvocidib]
How it was run: as §1

[4] = compound: CN1CCc2c(c3ccccc3n2Cc2ccc(C(=O)NO)cc2)C1 [Tubastatin A]
How it was run: as §1

[5] = compound: CNC(=O)C1=CC=CC=C1NC2=NC(=NC=C2Cl)NC3=C(C=C(C=C3)N4CCOCC4)OC
How it was run: as §1

[6] = compound: CNC(=O)c1ccc(Nc2ncc(C(F)(F)F)c(NCc3nccnc3N(C)S(C)(=O)=O)n2)cc1 [defactinib]
How it was run: as §1

[7] = compound: CNCc1ccc(-c2[nH]c3cc(F)cc4c3c2CCNC4=O)cc1 [rucaparib]
How it was run: as §1

[8] = compound: CNc1nc(-c2ccc3c(N)n[nH]c3c2)cc(N2C[C@@H](C(=O)NC3CCCCC3)CC[C@H]2C)n1
How it was run: as §1

[9] = compound: COC(=O)N[C@@H](C)CNc1nccc(-c2cn(C(C)C)nc2-c2cc(Cl)cc(NS(C)(=O)=O)c2F)n1 [encorafenib]
How it was run: as §1

[10] = compound: COC(=O)[C@H](CCSC)NC(=O)C1=C(C=C(C=C1)NC[C@H](CS)N)C2=CC=CC=C2
How it was run: as §1

Measured: log2 fold change

TAX1BP1 (UniProt Q86VP1)
inactive: [1] 0.016 | [2] -0.057 | [3] -0.028 | [4] -0.01 | [5] -0.016 | [6] -0.038 | [7] -0.003 | [8] -0.06 | [9] 0.025 | [10] 0.054

SPECC1 (UniProt Q5M775)
inactive: [1] -0.171 | [2] 0.093 | [3] 0.06 | [4] -0.024 | [5] -0.069 | [6] 0 | [7] 0.091 | [8] -0.104 | [9] -0.015 | [10] -0.062

SPG21 (UniProt Q9NZD8)
inactive: [1] 0.007 | [2] -0.005 | [3] -0.097 | [4] 0.016 | [5] -0.015 | [6] -0.134 | [7] 0.089 | [8] 0.211 | [9] -0.022 | [10] 0.01

SNW1 (UniProt Q13573)
Chain of UniProt Q13573 (Q13573 whole entry, looked up): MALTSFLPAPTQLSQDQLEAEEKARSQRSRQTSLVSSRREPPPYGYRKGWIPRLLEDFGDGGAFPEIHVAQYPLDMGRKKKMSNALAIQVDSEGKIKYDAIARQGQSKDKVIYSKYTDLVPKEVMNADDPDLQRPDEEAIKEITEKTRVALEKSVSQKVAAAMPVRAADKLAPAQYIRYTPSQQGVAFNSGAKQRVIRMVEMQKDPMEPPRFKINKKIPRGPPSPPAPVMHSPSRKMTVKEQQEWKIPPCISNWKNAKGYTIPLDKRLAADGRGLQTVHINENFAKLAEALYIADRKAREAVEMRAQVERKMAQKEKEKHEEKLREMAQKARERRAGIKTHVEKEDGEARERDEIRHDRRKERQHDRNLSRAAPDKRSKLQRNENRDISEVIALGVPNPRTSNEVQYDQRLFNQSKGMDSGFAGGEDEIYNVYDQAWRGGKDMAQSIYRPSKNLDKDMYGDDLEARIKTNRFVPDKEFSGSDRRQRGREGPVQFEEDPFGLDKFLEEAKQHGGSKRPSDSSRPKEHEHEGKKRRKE
inactive: [1] 0.01 | [2] 0.003 | [3] 0.128 | [4] -0.033 | [5] 0.038 | [6] 0.131 | [7] 0.042 | [8] -0.082 | [9] -0.005 | [10] -0.005

TIPRL (UniProt O75663)
Chain of UniProt O75663 (O75663 whole entry, looked up): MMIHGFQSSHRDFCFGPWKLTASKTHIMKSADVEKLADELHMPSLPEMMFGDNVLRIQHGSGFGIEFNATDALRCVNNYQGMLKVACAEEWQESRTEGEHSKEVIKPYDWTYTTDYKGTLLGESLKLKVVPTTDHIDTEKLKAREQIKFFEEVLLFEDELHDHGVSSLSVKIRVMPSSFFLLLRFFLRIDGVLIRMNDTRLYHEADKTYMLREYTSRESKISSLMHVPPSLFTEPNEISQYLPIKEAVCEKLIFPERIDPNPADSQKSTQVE
inactive: [1] -0.028 | [2] -0.056 | [3] -0.119 | [4] 0 | [5] 0.009 | [6] -0.049 | [7] 0.013 | [8] -0.001 | [9] 0.035 | [10] -0.014

TGFBRAP1 (UniProt Q8WUH2)
inactive: [1] -0.124 | [2] 0.048 | [3] -0.008 | [4] 0.134 | [5] 0.047 | [6] -0.061 | [7] 0.097 | [8] -0.051 | [9] 0.076 | [10] -0.109

SNX3 (UniProt O60493)
Chain of UniProt O60493 (O60493 whole entry, looked up): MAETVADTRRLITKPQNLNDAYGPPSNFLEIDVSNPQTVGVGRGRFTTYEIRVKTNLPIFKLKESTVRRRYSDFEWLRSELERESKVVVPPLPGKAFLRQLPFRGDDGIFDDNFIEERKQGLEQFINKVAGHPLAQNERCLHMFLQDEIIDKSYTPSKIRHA
inactive: [1] -0.086 | [2] 0.038 | [3] -0.016 | [4] -0.005 | [5] 0.018 | [6] -0.067 | [7] 0.081 | [8] 0.026 | [9] 0.194 | [10] -0.079

TBC1D15 isoform 3 (UniProt Q8TC07)
inactive: [1] -0.01 | [2] -0.117 | [3] -0.054 | [4] -0.011 | [5] -0.014 | [6] -0.09 | [7] 0.059 | [8] -0.012 | [9] 0.068 | [10] -0.003

SUN1 isoform 9 (UniProt O94901)
Chain of UniProt O94901 (O94901 whole entry, looked up): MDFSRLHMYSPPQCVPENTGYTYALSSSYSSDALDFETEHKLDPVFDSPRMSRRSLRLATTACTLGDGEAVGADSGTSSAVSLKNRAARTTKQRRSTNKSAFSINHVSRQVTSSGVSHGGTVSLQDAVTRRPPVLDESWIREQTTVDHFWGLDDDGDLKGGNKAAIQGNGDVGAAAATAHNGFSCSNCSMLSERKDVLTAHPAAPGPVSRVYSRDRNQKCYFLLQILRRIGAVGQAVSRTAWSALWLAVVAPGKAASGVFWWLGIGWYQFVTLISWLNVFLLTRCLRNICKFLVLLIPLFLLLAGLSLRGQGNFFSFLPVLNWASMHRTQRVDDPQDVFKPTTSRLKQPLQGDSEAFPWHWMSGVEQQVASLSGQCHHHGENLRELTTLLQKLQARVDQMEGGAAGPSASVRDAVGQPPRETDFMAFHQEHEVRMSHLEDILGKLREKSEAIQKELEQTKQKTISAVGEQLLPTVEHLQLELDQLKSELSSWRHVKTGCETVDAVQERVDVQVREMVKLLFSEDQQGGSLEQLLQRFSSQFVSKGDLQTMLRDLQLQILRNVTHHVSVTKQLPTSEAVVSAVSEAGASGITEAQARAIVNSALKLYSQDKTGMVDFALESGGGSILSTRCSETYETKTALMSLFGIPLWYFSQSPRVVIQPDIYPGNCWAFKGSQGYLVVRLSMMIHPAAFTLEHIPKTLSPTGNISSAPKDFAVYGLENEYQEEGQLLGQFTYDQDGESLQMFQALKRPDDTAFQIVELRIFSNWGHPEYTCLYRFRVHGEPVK
inactive: [1] -0.023 | [2] -0.178 | [3] 0 | [4] -0.048 | [5] -0.108 | [6] 0.049 | [7] 0.083 | [8] -0.038 | [9] -0.018 | [10] -0.029

SNX5 (UniProt Q9Y5X3)
inactive: [1] 0 | [2] -0.006 | [3] -0.061 | [4] -0.013 | [5] -0.117 | [6] -0.014 | [7] -0.054 | [8] 0.012 | [9] 0.03 | [10] 0.006

TELO2 (UniProt Q9Y4R8)
inactive: [1] -0.05 | [2] -0.211 | [3] -0.015 | [4] -0.004 | [5] 0.03 | [6] -0.019 | [7] 0.2 | [8] 0.145 | [9] 0.049 | [10] -0.057

SUPT16H (UniProt Q9Y5B9)
inactive: [1] -0.125 | [2] -0.209 | [3] -0.359 | [4] 0.374 | [5] 0.034 | [7] -0.104 | [8] 0.024 | [9] 0.113 | [10] -0.138
active: [6] -0.476

SMAP (UniProt O00193)
inactive: [1] -0.035 | [2] 0.016 | [3] -0.015 | [4] 0.016 | [5] -0.069 | [6] -0.001 | [7] -0.064 | [8] 0.009 | [9] -0.054 | [10] 0.013

SLC35A1 (UniProt P78382)
inactive: [1] 0.038 | [2] 0.015 | [3] 0.006 | [4] -0.038 | [5] -0.016 | [6] -0.198 | [7] 0.048 | [8] -0.112 | [9] 0.043 | [10] -0.211

SLC35F6 (UniProt Q8N357)
inactive: [1] 0.182 | [2] -0.071 | [3] -0.002 | [4] -0.05 | [5] -0.025 | [6] -0.043 | [7] -0.004 | [8] -0.247 | [9] -0.042 | [10] 0.007

SMC5 (UniProt Q8IY18)
inactive: [1] -0.005 | [2] -0.075 | [3] 0 | [4] -0.034 | [5] 0.056 | [6] -0.05 | [7] 0.015 | [8] -0.046 | [9] -0.045 | [10] -0.014

SLC30A7 (UniProt Q8NEW0)
Chain of UniProt Q8NEW0 (Q8NEW0 whole entry, looked up): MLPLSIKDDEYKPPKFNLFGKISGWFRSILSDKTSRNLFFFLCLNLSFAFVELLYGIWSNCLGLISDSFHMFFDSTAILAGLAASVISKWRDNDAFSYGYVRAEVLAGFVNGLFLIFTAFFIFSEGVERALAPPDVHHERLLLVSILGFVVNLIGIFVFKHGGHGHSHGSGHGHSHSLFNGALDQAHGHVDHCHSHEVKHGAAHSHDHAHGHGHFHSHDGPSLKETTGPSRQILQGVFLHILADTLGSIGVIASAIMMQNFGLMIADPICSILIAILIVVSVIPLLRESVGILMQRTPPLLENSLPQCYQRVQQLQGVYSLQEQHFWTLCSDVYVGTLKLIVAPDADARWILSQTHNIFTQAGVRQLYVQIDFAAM
inactive: [1] 0.077 | [2] 0.101 | [3] -0.105 | [4] -0.107 | [5] 0.016 | [6] -0.051 | [7] 0.02 | [8] -0.026 | [9] 0.059 | [10] 0.029

SLC6A6 (UniProt P31641)
inactive: [1] -0.011 | [2] 0.041 | [3] -0.031 | [4] -0.143 | [5] -0.029 | [6] -0.051 | [7] 0.065 | [8] -0.061 | [9] -0.051 | [10] -0.009

SMIM20 isoform 2 (UniProt Q8N5G0)
Chain of UniProt Q8N5G0 (Q8N5G0 whole entry, looked up): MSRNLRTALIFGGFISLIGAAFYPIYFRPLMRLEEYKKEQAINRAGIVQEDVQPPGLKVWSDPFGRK
inactive: [1] 0 | [2] 0.056 | [3] -0.024 | [4] -0.013 | [5] 0.018 | [6] -0.138 | [7] -0.088 | [8] -0.094 | [9] -0.055 | [10] -0.143

THRAP3 (UniProt Q9Y2W1)
Chain of UniProt Q9Y2W1 (Q9Y2W1 whole entry, looked up): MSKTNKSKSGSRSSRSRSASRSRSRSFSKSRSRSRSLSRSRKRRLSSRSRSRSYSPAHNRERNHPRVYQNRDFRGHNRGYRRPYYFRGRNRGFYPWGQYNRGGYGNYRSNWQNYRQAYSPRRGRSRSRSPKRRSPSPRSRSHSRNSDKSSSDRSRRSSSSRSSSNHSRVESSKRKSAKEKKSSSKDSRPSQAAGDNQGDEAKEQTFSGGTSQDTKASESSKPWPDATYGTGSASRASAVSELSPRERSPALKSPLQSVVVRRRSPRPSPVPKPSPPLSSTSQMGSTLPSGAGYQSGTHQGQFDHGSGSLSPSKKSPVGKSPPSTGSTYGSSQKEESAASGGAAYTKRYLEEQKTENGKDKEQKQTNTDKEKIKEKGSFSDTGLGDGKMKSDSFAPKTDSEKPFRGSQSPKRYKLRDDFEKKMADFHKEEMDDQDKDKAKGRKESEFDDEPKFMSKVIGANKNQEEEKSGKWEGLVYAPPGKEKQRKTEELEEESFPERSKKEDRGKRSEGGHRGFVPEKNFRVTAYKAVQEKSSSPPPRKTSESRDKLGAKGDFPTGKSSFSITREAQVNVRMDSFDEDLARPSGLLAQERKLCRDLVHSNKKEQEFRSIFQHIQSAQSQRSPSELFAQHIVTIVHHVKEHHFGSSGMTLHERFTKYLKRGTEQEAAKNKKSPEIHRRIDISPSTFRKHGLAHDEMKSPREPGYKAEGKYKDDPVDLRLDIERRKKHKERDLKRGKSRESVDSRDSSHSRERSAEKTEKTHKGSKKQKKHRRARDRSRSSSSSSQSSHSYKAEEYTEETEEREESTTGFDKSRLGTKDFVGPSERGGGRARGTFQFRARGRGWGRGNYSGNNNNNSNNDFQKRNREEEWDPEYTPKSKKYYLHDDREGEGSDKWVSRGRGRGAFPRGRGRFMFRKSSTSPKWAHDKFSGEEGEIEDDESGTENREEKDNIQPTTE
inactive: [1] 0.035 | [2] 0.008 | [3] 0.094 | [4] 0.048 | [5] -0.266 | [6] -0.29 | [7] -0.002 | [8] -0.047 | [9] -0.015 | [10] 0.019

SRI (UniProt P30626)
Chain of UniProt P30626 (P30626 whole entry, looked up): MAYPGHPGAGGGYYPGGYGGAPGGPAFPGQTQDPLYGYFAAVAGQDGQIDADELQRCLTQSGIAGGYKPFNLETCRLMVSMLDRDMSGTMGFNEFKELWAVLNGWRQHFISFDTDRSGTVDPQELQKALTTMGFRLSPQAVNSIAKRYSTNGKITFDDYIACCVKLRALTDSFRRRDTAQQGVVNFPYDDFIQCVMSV
inactive: [1] -0.034 | [2] -0.017 | [3] -0.062 | [4] 0.039 | [5] 0.034 | [6] -0.108 | [7] -0.012 | [8] -0.021 | [9] -0.03 | [10] -0.022

SLC39A11 (UniProt Q8N1S5)
active: [7] -0.518
inactive: [1] 0.098 | [2] 0.127 | [3] 0.02 | [4] -0.164 | [5] -0.223 | [6] 0.074 | [8] -0.015 | [9] -0.077 | [10] -0.082

SLC4A2 (UniProt P04920)
Chain of UniProt P04920 (P04920 whole entry, looked up): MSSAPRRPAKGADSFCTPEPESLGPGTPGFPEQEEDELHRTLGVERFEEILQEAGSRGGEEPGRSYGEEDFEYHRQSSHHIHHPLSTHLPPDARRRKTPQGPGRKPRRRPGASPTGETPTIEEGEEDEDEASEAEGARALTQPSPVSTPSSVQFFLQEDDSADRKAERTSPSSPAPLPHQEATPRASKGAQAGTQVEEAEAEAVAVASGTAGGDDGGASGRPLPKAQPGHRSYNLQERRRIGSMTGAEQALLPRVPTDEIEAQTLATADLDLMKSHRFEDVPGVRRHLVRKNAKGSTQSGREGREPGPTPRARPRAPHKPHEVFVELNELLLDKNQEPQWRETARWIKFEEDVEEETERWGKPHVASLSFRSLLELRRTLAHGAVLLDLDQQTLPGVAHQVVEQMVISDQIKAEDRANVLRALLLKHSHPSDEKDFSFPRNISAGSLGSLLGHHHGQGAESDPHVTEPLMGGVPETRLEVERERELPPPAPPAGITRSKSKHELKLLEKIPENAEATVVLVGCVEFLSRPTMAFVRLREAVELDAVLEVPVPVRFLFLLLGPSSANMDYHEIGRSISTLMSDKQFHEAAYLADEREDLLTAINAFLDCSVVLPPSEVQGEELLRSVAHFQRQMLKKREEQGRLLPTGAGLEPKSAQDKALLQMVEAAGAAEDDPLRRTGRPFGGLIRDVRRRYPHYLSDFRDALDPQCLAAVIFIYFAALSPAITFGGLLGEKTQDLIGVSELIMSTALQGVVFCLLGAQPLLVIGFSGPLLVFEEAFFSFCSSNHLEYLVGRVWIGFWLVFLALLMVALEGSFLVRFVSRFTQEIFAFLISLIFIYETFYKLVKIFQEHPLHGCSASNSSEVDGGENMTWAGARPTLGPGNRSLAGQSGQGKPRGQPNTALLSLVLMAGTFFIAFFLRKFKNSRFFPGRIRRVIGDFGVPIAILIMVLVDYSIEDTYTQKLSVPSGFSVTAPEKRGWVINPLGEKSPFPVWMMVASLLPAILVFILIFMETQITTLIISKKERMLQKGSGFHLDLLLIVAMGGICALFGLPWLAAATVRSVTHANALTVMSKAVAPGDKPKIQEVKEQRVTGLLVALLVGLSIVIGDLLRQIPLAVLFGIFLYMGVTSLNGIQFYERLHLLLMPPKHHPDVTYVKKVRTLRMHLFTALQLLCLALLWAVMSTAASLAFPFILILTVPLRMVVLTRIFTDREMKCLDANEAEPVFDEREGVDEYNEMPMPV
inactive: [1] 0.003 | [2] -0.029 | [3] -0.174 | [4] 0.066 | [5] -0.006 | [6] 0.028 | [7] 0.064 | [8] 0.008 | [9] 0.085 | [10] -0.067

SMAD9 (UniProt O15198)
inactive: [1] 0.076 | [2] 0.078 | [3] -0.065 | [4] -0.003 | [5] -0.013 | [6] -0.076 | [7] -0.094 | [8] 0.055 | [9] -0.001 | [10] -0.049

STAT5B (UniProt P51692)
inactive: [1] -0.231 | [2] -0.083 | [3] -0.023 | [4] 0.045 | [5] -0.053 | [6] -0.33 | [7] 0.105 | [8] 0.138 | [9] 0.073 | [10] -0.052

SLC25A36 (UniProt Q96CQ1)
Chain of UniProt Q96CQ1 (Q96CQ1 whole entry, looked up): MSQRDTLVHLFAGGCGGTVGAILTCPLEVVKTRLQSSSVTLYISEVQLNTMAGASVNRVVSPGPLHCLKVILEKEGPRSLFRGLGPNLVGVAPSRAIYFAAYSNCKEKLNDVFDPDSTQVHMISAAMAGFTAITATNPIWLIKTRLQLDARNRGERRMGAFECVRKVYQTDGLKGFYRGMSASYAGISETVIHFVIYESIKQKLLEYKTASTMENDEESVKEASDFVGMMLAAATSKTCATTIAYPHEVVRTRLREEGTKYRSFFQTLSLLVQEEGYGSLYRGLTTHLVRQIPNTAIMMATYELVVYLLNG
inactive: [1] 0.233 | [2] -0.057 | [3] -0.018 | [4] -0.027 | [5] 0.013 | [6] 0.011 | [7] 0.066 | [8] 0.016 | [9] -0.055 | [10] 0.162

SLC27A4 (UniProt Q6P1M0)
inactive: [1] -0.035 | [2] 0.035 | [3] -0.09 | [4] -0.005 | [5] -0.083 | [6] -0.084 | [7] 0.06 | [8] 0.072 | [9] 0.018 | [10] -0.05

SNX1 (UniProt Q13596)
inactive: [1] 0.006 | [2] -0.006 | [3] -0.084 | [4] -0.021 | [5] -0.112 | [6] -0.036 | [7] -0.023 | [8] 0.028 | [9] 0.024 | [10] -0.026

SYNE1 (UniProt Q8NF91)
inactive: [1] -0.054 | [2] -0.086 | [3] 0.011 | [4] 0.193 | [5] -0.14 | [6] -0.092 | [7] -0.039 | [8] 0.045 | [9] -0.101 | [10] 0.076
